Where “and” joins values, the source holds several entries; their conditions need not be identical. Equal entries are not always repeated. Values without a mark were called inactive. Inconclusive results are not listed. Calls of active or inactive are those of the source. Unless noted, calls follow the shape of the full dose curve. Peptide text beside a SMILES is read from it.

We go through 32 compounds from PubChem BioAssay (NCATS).

For test [1], the target named is Estrogen receptor (Homo sapiens) (UniProt P03372). The test can be described thus: qHTS assay for small molecule agonists of estrogen receptor alpha signaling (AID 588514).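 Also: 0% = vehicle only and 100% = reference agonist; nearly all actives have a fitted effect of over 70% in size.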 The following applies: ER-alpha-UAS-bla HEK293, beta-lactamase ratio, 18 h, percent of full estradiol response, vehicle zero; series mostly up to 76.8 µM. In a few lines: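 Efficacy is expressed against 20 nM 17-beta-estradiol (100%) and DMSO basal (0%); EC50 from Hill equation. Assay: beta-lactamase reporter in ER-alpha-UAS-bla HEK 293 cells, 18 h compound incubation, CCF4 detection.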
On the technique in general: Quantitative high-throughput screening tests each substance at several concentrations.

Test [2] deals with Bile acid receptor (Homo sapiens) (UniProt Q96RI1). Kind of test: qHTS assay for small molecule antagonists of farnesoid X receptor signaling (AID 588526). Also: % is scaled to controls: 0 for no effect and ±100 for the full control effect. The following applies: HEK293T FXR-UAS-bla, beta-lactamase ratio, antagonist mode; series mostly up to 76.7 µM. A digest of the protocol: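 Concentration-response titrations were fitted to the Hill equation for half-maximal inhibition and maximal response, with data normalised to 50 uM chenodeoxycholic acid and DMSO control wells. Cells: FXR-UAS-bla HEK293T, dialyzed FBS.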

In test [3] the target is Glucocorticoid receptor (Homo sapiens) (UniProt P04150). Kind of test: qHTS assay for small molecule agonists of glucocorticoid receptor signaling (AID 588532; active = well fitted curve in the direction sought with a large enough effect in the signal ratio, with a control signal flat; the % refers to the signal ratio;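 also: 100% = dexamethasone at 0.1 µM and 0% = DMSO only wells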). The settings on record: HeLa MMTV-bla, beta-lactamase ratio, agonist, 18 h; hits give high values; percent of dexamethasone control, DMSO zero. In a few lines: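 MMTV-bla HeLa, beta-lactamase reporter; medium with 1% charcoal/dextran-stripped FBS; cpds up to 92 uM, 18 h, 37 C; CCF4 readout 460/530 nm; Hill fit → EC50, efficacy vs 0.1 uM dexamethasone = 100%.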

Test [4] has the same target. The test can be described thus: qHTS assay for small molecule antagonists of glucocorticoid receptor signaling (AID 588533; active = well fitted inhibition curve with a large enough effect in the signal ratio, with a control signal flat, not every such curve was filed as active; the % refers to the signal ratio;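 also: cells stimulated with 2 nM dexamethasone as agonist; % is scaled to controls: 0 for no effect and ±100 for the full control effect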). The following applies: HeLa MMTV-bla, GRE beta-lactamase ratio, antagonist mode, 18 h; series mostly up to 76.8 µM. A digest of the protocol:
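Antagonist-mode qHTS: compound titrations added to GRE-bla HeLa cells, then dexamethasone 2 nM final; 18 h, 37 C. CCF4 FRET fluorescence normalized to dexamethasone and DMSO; IC50 from Hill fit.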

Test [5] addresses Estrogen receptor (Homo sapiens) (UniProt P03372). The test can be described thus: qHTS assay for small molecule antagonists of estrogen receptor alpha signaling (AID 588513; active = well fitted curve in the direction sought with a large enough effect in the signal ratio, with a control signal flat, not every such curve was filed as active; the % refers to the signal ratio; also: % is scaled to controls: 0 for no effect and ±100 for the full control effect). The settings on record: ER-alpha-UAS-bla HEK293, beta-lactamase ratio, antagonist mode; series mostly up to 76.9 µM. In a few lines: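 Cells were plated at 5000/well and incubated 4 h at 37 C. Compounds were added as 1:2 dilution series, duplicates. 17-beta-estradiol (0.5nM final) was added for 18 h before CCF4 detection.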

In test [6] the target is Androgen receptor (Homo sapiens) (UniProt P10275). The test can be described thus: qHTS assay for small molecule agonists of androgen receptor signaling (AID 588515; active = well fitted curve in the direction sought with a large enough effect in the signal ratio, with a control signal flat; the % refers to the signal ratio; also: % is scaled to controls: 0 for no effect and ±100 for the full control effect). The settings on record: AR-UAS-bla HEK293, beta-lactamase ratio, agonist 16 h; hits give high values. An excerpt: NIH Chemical Genomics Center [NCGC] U.S. Environmental Protection Agency [EPA] National Institutes of Environmental Health Sciences [NIEHS] National Toxicology Program [NTP] NCGC Assay Overview Androgen receptor (AR), located at chromosome Xq11-12, is an important member of nuclear hormone receptors. AR signaling plays a critical role in AR-dependent prostate cancer and other androgen related diseases. Considerable attention has been given in the past decades to the possibility of some of environmental chemicals which may contribute the endocrine disruption. Therefore, it is important to understand the effect of environmental chemicals in AR signaling pathway.
NCGC Assay Protocol Summary Using a beta-lactamase reporter-gene under control of the AR response element, a cell-based assay [GeneBLAzer AR-UAS-bla-GripTite assay developed by Invitrogen] was used to measure AR ligands signaling. AR-UAS-bla-GripTite HEK 293 cells were used with assay medium containing 10% dialyzed FBS, 0.1 mM NEAA and 1 mM sodium pyruvate. The assay was performed in clear bottom black Greiner 1536-well plates. R1881, a synthetic androgen agonist, was used as a positive control in the screen. Library compounds were measured for their ability to stimulate the reporter gene activity. Compounds were screened in a titration series in 1536-well format. The fluorescence intensity (405 nm excitation, 460/530 nm emission) was measured using an EnVision plate reader. Data was normalized relative to R1881 control (30 nM, 100%), and DMSO only wells (basal, 0%). Concentration-response titration points for each compound were fitted to the Hill equation yielding concentrations of half-maximal stimulation (EC50) and maximal response (efficacy) values. qHTS protocol for AR beta-lactamase assay in agonist mode [Step] [Parameter] [Value] [Description] 1. Reagent; 6 uL; 2000 cells/well 2. Incubation; 37 C for 5 hrs 3. Compounds; 23 nL; 0.59 nM to 92 uM 4. Controls (R1881); 23 nL, - Dose response, start 3.83uM, 1:3 dilutions with duplicates in one column - Final concentrations of 30 and 20nM in two columns 5. Incubation; 37 C for 16 hrs 6. Detection reagent; 1 uL of CCF4-dye 7. Incubation; RT for 2 hrs 8. Detection; Fluorescence; Envision plate reader

For test [7] the target is unchanged. Kind of test: qHTS assay for small molecule antagonists of androgen receptor signaling (AID 588516; active = well fitted curve in the direction sought with a large enough effect in the signal ratio, with a control signal flat, not every such curve was filed as active; the % refers to the signal ratio; also: % is scaled to controls: 0 for no effect and ±100 for the full control effect). The following applies: AR-UAS-bla HEK293, beta-lactamase ratio, antagonist mode, 16 h; series mostly up to 76.8 µM. A digest of the protocol: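 Antagonist-mode qHTS: inhibition of R1881 (10 nM)-driven beta-lactamase expression in GripTite HEK 293 cells is measured after 16 h; values are Hill-derived IC50s normalized between R1881 and DMSO wells.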

Test [8] addresses DNA dC->dU-editing enzyme APOBEC-3G (Homo sapiens) (UniProt Q9HC16). The test can be described thus: qHTS for inhibitors of Vif-A3G interactions: Validation (AID 588379; active = well fitted curve in the direction sought with a large enough effect; an effect the other way counts as inactive or inconclusive; also: 0% is about no effect). The following applies: Vif-A3G protein interaction assay; series mostly up to 46.1 µM. A digest of the protocol:
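Yellow fluorescence (Ex 488, Em 500-530) of Vif-coexpressing HeLa A3G-eYFP cells, scanned by Acumen cytometer, reports blocked A3G degradation. Cells plated at 700/well overnight at 37 deg C before compound addition, then a further overnight compound incubation at 37 deg C.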

Test [9] in a line: qHTS for Inhibitors of ATXN expression: Validation (AID 588378; active = well fitted curve in the direction sought with a large enough effect; an effect the other way counts as inactive or inconclusive; also: nearly all actives have a fitted effect of over 75% in size; also: potency is read from the fitted curve at half-maximal effect). The following applies: cell-based ATXN2 expression reporter assay, luminescence; series mostly up to 57.1 µM. A digest of the protocol:
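Validation of ATXN2 expression inhibitors uses a cell-based luciferase fusion reporter in HEK293 cells, with 24 h compound exposure and paired viability (fluorescence) and reporter (luminescence) end-point reads.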

Sequence of Bile acid receptor (Homo sapiens) (Q96RI1 whole entry, looked up): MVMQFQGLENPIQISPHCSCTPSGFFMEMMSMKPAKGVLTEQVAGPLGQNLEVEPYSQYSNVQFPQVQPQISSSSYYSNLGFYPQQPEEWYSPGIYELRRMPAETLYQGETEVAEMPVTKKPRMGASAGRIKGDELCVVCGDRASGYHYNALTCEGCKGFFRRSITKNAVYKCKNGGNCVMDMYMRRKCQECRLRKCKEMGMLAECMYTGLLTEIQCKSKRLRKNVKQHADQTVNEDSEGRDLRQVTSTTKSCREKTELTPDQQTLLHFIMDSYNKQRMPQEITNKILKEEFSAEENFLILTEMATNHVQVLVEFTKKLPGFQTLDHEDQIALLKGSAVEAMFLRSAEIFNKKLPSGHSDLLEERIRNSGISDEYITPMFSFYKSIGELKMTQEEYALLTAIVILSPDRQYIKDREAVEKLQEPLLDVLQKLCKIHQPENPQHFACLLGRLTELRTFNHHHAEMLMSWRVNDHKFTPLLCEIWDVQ
Sequence of Estrogen receptor (Homo sapiens) (P03372 whole entry, looked up): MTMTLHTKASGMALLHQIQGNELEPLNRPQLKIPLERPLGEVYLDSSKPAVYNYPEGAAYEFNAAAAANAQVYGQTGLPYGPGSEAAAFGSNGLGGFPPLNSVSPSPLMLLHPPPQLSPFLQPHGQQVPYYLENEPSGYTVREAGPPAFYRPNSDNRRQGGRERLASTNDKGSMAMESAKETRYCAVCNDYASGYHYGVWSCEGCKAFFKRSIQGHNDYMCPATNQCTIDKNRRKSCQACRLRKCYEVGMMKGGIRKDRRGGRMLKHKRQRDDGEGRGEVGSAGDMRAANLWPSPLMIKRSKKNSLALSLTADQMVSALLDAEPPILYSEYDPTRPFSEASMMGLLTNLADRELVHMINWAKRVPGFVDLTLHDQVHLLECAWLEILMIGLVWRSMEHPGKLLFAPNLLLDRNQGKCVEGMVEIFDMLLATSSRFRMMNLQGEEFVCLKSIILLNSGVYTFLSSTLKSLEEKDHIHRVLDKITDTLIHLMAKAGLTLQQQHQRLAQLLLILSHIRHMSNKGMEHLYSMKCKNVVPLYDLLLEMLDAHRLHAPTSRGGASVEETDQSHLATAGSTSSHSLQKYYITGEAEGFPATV
Sequence of Androgen receptor (Homo sapiens) (P10275 whole entry, looked up): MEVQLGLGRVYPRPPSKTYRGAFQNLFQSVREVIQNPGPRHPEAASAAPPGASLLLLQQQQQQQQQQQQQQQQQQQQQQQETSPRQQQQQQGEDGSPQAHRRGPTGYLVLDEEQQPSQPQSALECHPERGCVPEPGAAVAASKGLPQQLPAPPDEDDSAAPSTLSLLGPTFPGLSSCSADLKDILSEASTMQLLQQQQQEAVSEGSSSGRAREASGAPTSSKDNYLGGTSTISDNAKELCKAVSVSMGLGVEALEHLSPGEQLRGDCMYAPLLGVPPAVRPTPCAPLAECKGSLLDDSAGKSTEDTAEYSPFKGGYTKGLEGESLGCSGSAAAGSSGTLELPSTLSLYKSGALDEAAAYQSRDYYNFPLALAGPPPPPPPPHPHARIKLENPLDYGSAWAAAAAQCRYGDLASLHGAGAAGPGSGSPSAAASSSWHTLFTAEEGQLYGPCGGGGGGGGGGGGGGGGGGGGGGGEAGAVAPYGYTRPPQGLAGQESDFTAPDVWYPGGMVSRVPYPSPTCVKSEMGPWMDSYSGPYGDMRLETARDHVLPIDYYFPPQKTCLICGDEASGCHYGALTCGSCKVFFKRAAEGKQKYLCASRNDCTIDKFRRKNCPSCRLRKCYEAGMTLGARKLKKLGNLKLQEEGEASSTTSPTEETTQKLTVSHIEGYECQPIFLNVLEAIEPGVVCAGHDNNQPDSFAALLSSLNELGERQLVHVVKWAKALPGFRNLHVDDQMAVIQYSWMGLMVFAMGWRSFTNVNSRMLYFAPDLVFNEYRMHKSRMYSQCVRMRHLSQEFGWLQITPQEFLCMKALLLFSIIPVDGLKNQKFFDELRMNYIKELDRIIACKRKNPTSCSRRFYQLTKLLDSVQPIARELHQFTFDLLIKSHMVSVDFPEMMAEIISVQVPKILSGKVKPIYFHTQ
Sequence of DNA dC->dU-editing enzyme APOBEC-3G (Homo sapiens) (Q9HC16 whole entry, looked up): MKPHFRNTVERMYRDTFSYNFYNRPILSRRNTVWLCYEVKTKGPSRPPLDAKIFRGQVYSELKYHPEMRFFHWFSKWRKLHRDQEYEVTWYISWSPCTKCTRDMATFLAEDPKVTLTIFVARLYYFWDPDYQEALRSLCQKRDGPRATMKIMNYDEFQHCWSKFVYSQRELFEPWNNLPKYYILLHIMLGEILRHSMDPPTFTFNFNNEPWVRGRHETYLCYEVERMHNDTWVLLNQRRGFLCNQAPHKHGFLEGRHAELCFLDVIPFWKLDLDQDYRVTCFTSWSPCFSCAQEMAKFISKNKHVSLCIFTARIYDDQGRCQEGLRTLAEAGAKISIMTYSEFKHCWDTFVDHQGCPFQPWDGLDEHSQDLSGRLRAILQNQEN
Sequence of Glucocorticoid receptor (Homo sapiens) (P04150 whole entry, looked up): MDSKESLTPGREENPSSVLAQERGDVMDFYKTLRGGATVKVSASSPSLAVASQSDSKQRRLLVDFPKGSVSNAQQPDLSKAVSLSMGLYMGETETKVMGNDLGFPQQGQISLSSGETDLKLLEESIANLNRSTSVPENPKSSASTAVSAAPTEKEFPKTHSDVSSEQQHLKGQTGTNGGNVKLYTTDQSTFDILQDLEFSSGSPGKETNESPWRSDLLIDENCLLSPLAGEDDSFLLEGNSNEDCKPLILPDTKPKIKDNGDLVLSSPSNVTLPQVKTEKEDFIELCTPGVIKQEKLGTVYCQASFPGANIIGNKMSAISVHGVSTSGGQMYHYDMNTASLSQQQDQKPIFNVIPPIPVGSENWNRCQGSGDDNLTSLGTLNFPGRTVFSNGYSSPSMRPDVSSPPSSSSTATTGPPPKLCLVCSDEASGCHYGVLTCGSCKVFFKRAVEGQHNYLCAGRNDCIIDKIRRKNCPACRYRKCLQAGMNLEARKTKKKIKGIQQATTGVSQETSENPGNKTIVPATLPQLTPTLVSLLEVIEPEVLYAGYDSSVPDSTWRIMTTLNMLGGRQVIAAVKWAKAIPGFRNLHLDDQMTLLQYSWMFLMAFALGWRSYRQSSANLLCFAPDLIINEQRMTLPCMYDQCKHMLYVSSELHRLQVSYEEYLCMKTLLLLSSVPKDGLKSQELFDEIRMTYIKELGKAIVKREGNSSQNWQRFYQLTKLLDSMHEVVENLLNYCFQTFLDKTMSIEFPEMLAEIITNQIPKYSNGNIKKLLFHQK

As for `CNC[C@H](O)c1ccc(O)c(O)c1`, the result in test [1] was inactive.
Take `O=c1c(O)c(-c2ccc(O)cc2O)oc2cc(O)cc(O)c12`: the result in [2] and in test [4] was inactive. The activation in [3] is -17.5%.
`CC1(C)NC(=O)N(c2ccc([N+](=O)[O-])c(C(F)(F)F)c2)C1=O`: in test [2], the result was inactive.
For `Cc1cc(O)c2c(c1)C(=O)c1cc(O)cc(O)c1C2=O`, the activation in test [3] was -3.03% and -5.65%.
Regarding `NS(=O)(=O)c1cc(C(=O)O)c(NCc2ccco2)cc1Cl`, the outcome in test [5] and in test [1] was inactive.
For `COc1cc(OC)c(C(=O)CCCN2CCCC2)c(OC)c1`, the activation in test [6] is 8.09%; in [3], 4.51%. The result in test [7] and in [4] was inactive.
In the case of `CC(=O)N1CCN(c2ccc(OC[C@H]3CO[C@](Cn4ccnc4)(c4ccc(Cl)cc4Cl)O3)cc2)CC1`, the compound was called inactive in [8], in test [1] and in [4]. In test [3], the activation is 3.09%.
For `c1ccc2[nH]c(-c3cscn3)nc2c1`, the result in [5], in test [1], in test [2] and in test [4] was inactive. Besides, the activation is 7.31% and -15.4% in test [6]; -3.88% and -4.87% in test [3].
For `C[C@H](Cc1ccc(O)c(O)c1)[C@@H](C)Cc1ccc(O)c(O)c1`, the Potency in test [9] is 22.4 µM (active).
As for `Cc1ccc(C)c(OCCCC(C)(C)C(=O)O)c1`, the outcome in [5], in test [1], in [7] and in [2] was inactive. Also, in [6], the activation is 4.9% and 2.29%.
`CC(C)c1ccc2c(c1)c(SC(C)(C)C)c(CC(C)(C)C(=O)O)n2Cc1ccc(Cl)cc1`: the result in test [8] was inactive.
As for `COC(=O)[C@H](Cc1ccccc1)NC(=O)[C@@H](N)CC(=O)O` (H-Asp-Phe-OMe), the outcome in [5], in [1], in test [2] and in test [4] was inactive. Also, the activation in test [3] is -0.956% and -8.82%.
`O=C1c2ccccc2-c2n[nH]c3cccc1c23`: the Potency result in test [9] was “inactive”. Moreover, the call in test [8] was inactive.
As to `CN(C)c1ccc2nc3ccc(=[N+](C)C)cc-3sc2c1`, the result in [1] and in [4] was inactive.
For `CCc1nc(N)nc(N)c1-c1ccc(Cl)cc1`, the result in test [5], in test [1] and in [4] was inactive. Besides, in [3], the activation was 6.7% and -0.85%.
For the compound `CCN(CC)CCOc1ccc(Cc2ccccc2)cc1`, in test [8], the outcome was inactive.
For `Nc1nc(N)c(N=O)c(OCC2CCCCC2)n1`, in [9], the Potency result was “inactive”.
With `CCCc1cc(=O)[nH]c(=S)[nH]1`, the outcome in [5] and in test [1] was inactive.
For `CCOC(=O)C1=C(O)C(=O)N(Cc2ccccc2)C1`, the call in [8] was inactive.
As for `NC(=NCc1ccccc1)NC(=O)c1nc(Cl)c(N)nc1N`, the Potency result in test [9] was “inactive”.
Turning to `CS(=O)(=O)OCCCCOS(C)(=O)=O`, the outcome in [5] and in [1] was inactive.
In the case of `CCCCC(CC)COC(=O)C(C#N)=C(c1ccccc1)c1ccccc1` (configuration not stated), the activation in test [3] was -1.93%.
As for `COc1c2occc2cc2ccc(=O)oc12`, the outcome in [8], in [2] and in test [4] was inactive. The activation in [3] was 1.93% and -3.63%.
Regarding `O=C(NCCO[N+](=O)[O-])c1cccnc1`, in test [8], the compound was called inactive.
With `Nc1nc(OCc2ccccc2)c2[nH]cnc2n1`, in test [9], the Potency result was “inactive”.
`O=c1c(O)c(-c2cc(O)c(O)c(O)c2)oc2cc(O)cc(O)c12`: the compound was classed as inactive in test [8].
On to `CCN(CC)C(=S)SSC(=S)N(CC)CC`, for which the result in test [5], in test [1], in test [7] and in test [4] was inactive. Moreover, the activation is 6.34% in [6] and 3.99% in test [3].
In the case of `CC(=O)Nc1ccc(O)cc1`, the outcome in test [8] was inactive.
`Nc1nc(Cl)nc2c1ncn2[C@H]1C[C@H](O)[C@@H](CO)O1`: the result in test [2] and in [4] was inactive. Also, in [3], the activation is -6.36%.
For `N[C@@H](Cc1cc(I)c(Oc2cc(I)c(O)c(I)c2)c(I)c1)C(=O)O`, the activation in [3] was -13.7%.
Turning to `Nc1ccc(S(N)(=O)=O)cc1`, the activation in [3] is 9.11%. Also, the result in test [4] was inactive.
For `COC(=O)C1=C(C)NC(C)=C(C(=O)OC(C)C)C1c1cccc2nonc12` (configuration not stated), the compound was classed as inactive in [8].
